Source: ChEMBL document CHEMBL1961873, “Compounds: GSK PKIS; Assays: Nanosyn kinase panel” (2012)
Values joined by “and” are separate entries in the source; they are usually repeats but may differ in a detail not shown here. Equal values may be shown once.

Experiments:
[1] = target: T1, Muscle, skeletal receptor tyrosine-protein kinase (Homo sapiens) (UniProt O15146); details: at 1 µM;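 further: reported value is the mean percent inhibition of MuSK kinase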
T1 sequence (whole entry): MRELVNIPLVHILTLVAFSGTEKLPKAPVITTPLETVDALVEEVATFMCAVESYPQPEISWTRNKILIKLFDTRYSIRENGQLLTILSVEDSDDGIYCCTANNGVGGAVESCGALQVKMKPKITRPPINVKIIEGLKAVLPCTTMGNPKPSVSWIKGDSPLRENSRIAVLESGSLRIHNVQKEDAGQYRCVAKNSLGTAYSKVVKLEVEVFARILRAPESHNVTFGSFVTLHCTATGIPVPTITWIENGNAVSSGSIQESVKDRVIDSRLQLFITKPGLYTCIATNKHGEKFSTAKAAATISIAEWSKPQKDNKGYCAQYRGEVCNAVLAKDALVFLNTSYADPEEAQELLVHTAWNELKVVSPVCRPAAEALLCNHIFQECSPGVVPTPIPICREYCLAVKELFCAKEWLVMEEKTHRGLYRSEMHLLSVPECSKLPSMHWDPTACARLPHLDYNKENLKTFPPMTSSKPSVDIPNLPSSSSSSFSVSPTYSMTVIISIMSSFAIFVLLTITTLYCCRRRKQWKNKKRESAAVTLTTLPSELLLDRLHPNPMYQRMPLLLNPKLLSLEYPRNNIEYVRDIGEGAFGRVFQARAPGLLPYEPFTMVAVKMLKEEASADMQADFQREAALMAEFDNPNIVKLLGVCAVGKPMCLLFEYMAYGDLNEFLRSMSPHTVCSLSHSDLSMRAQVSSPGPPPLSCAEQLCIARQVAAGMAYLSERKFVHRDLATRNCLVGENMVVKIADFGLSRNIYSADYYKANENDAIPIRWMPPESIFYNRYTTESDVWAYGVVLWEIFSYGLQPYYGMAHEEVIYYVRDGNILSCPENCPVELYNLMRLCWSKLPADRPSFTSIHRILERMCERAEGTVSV

[2] = target: Platelet-derived growth factor receptor alpha (Homo sapiens) (UniProt P16234); details: at 0.1 µM
[3] = target: Platelet-derived growth factor receptor alpha (Homo sapiens) (UniProt P16234); details: at 1 µM
[4] = system: Platelet-derived growth factor receptor alpha (Homo sapiens), P16234 [D842V]; details: at 0.1 µM
[5] = system: Platelet-derived growth factor receptor alpha (Homo sapiens), P16234 [D842V]; details: at 1 µM
[6] = system: Platelet-derived growth factor receptor alpha (Homo sapiens), P16234 [T674I]; details: at 0.1 µM
[7] = system: Platelet-derived growth factor receptor alpha (Homo sapiens), P16234 [T674I]; details: at 1 µM
[8] = system: Platelet-derived growth factor receptor alpha (Homo sapiens), P16234 [V561D]; details: at 0.1 µM
[9] = system: Platelet-derived growth factor receptor alpha (Homo sapiens), P16234 [V561D]; details: at 1 µM
[10] = target: Platelet-derived growth factor receptor beta (Homo sapiens) (UniProt P09619); details: at 0.1 µM;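 further: reported value is the mean percent inhibition of the kinase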
Platelet-derived growth factor receptor beta (Homo sapiens), sequence (P09619 whole entry): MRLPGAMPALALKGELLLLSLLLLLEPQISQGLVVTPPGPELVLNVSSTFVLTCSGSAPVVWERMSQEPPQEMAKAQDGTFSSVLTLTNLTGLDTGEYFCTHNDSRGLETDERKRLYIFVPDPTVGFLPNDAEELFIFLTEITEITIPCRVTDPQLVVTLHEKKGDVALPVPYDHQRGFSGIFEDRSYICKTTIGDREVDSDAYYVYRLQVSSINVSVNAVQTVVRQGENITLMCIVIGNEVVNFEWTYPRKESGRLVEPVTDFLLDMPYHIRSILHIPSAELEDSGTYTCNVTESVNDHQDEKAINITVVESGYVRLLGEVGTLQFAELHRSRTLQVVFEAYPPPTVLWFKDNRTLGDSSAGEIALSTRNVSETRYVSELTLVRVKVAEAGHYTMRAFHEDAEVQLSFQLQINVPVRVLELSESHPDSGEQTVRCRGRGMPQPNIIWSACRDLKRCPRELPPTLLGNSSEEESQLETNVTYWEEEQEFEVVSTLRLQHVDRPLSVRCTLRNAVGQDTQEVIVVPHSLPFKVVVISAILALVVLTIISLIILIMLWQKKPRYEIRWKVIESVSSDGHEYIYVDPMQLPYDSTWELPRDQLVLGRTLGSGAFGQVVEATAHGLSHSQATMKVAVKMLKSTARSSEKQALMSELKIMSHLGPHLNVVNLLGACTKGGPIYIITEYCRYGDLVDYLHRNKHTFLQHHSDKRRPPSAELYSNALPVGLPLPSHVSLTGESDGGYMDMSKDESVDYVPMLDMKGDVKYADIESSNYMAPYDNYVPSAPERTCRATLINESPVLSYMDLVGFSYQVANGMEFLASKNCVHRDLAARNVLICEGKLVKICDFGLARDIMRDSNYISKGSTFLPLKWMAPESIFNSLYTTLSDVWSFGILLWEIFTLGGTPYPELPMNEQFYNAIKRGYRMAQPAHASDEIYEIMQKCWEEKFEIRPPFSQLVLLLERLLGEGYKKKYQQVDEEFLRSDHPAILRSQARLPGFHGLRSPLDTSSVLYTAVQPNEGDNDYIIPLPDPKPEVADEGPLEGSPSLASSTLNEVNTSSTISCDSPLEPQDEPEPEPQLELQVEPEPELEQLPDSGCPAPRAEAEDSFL

Platelet-derived growth factor receptor alpha (Homo sapiens), P16234 [D842V], sequence (P16234 whole entry D842V): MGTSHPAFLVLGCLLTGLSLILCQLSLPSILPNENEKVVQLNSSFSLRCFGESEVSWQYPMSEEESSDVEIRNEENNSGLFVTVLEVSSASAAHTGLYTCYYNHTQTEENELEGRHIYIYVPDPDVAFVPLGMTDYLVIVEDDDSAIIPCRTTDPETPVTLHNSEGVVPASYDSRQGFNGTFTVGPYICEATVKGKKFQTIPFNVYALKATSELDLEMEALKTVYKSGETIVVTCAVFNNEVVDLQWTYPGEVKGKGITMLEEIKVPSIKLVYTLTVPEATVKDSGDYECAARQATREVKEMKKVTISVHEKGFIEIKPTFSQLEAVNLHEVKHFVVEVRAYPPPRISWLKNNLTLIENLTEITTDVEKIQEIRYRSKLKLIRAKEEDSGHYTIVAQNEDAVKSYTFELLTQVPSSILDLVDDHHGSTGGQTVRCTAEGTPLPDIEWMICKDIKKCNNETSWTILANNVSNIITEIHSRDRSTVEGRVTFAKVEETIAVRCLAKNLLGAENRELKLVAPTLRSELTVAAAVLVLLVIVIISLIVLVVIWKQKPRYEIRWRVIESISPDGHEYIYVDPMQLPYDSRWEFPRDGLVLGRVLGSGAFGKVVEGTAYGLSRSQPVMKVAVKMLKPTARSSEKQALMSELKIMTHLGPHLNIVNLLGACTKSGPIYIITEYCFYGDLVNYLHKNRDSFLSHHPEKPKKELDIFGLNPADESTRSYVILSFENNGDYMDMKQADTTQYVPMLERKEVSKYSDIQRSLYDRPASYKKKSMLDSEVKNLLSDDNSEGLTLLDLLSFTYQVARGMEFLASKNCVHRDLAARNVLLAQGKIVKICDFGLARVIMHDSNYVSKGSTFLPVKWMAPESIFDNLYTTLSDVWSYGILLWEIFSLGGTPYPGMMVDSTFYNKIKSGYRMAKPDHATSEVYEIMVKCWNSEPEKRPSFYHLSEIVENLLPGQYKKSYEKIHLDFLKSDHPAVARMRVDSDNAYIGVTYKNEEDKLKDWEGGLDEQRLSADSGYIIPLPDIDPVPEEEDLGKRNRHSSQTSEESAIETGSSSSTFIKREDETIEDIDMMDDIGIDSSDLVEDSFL
Platelet-derived growth factor receptor alpha (Homo sapiens), P16234 [V561D], sequence (P16234 whole entry V561D): as the sequence (P16234 whole entry D842V) above, with V561D, V842D counted along it
Platelet-derived growth factor receptor alpha (Homo sapiens), P16234 [T674I], sequence (P16234 whole entry T674I): as the sequence (P16234 whole entry D842V) above, with T674I, V842D counted along it
Platelet-derived growth factor receptor alpha (Homo sapiens), sequence (P16234 whole entry): as the sequence (P16234 whole entry D842V) above, with V842D counted along it

Structure (SMILES) | inhibition [1] | inhibition [2] | inhibition [3] | inhibition [4] | inhibition [5] | inhibition [6] | inhibition [7] | inhibition [8] | inhibition [9] | inhibition [10]
Cc1ccc(-c2cc3c(NC(=O)C4CC4)ncnc3o2)cc1 | 7.78% | 13.9% | 38.1% | 7.31% | 29.8% | 6.86% | 32.7% | 8.94% | 31.9% | 8.16%
CC1(C)CC(n2cnc(-c3ccc(F)cc3)c2-c2ccnc(N)n2)CC(C)(C)N1 | 5.42% | 3.29% | 5.34% | 1.19% | 0.18% | 2.4% | 4.71% | -0.6% | 3.08% | 5.64%
Fc1ccc(Nc2nccc(-c3c(-c4ccc(C(F)(F)F)cc4)nn4ncccc34)n2)cc1F | 2.81% | 8.86% | 7.72% | – | 4.26% | 4.35% | 6.66% | 3.46% | 2.39% | 2.15%
COc1ccccc1-c1cc(/C=C2\C(=O)Nc3ncc(Br)cc32)cc(Br)c1O | 5.9% | 11.6% | 16.9% | 2.43% | 5.41% | 8.02% | 8.24% | 2.82% | 15.2% | 6.48%
COc1cc(N2CCN(C(C)C)CC2)ccc1Nc1nc(Nc2cccc3ncccc23)c2cc[nH]c2n1 | 9.48% | 2.96% | 15.3% | 0.2% | 5.09% | 2.09% | 2.26% | 3.08% | 14.8% | 1.3%
O=C(O[C@H]1CN[C@H](C#Cc2cc3ncnc(Nc4ccc5c(cnn5Cc5ccccc5)c4)c3s2)C1)N1CCOCC1 | -0.19% | 2.17% | 8.81% | 2.71% | 3.09% | -0.12% | 2.78% | 2.22% | 2.22% | 2.18%
CCCNc1cccc(-n2ncc3c(N/N=C/c4ccncc4)ncnc32)c1 | 49.9% | 29.4% | 78.4% | 16.3% | 71% | 11.7% | 38.2% | 15.3% | 68.4% | 27.1%
Cc1cc(O)cc(C)c1/C=C/c1cncc(C(=O)OC(C)(C)C)c1 | 3.99% | 9.43% | 42.6% | 5.23% | 14.7% | 4.63% | 5.73% | 14.4% | 51% | 9.17%
Nc1nonc1-c1nc2cnccc2n1C1CC1 | 8.16% and 1.56% | 15.3% and 5.54% | 18.8% and 15.6% | 4.39% and 4.32% | 16.4% and 18.7% | 6.49% and 5.23% | 20.2% and 20.4% | 4.47% and 2.61% | 14% and 12.1% | 10.2% and 2.99%
CCN1CCC(C(=O)Nc2n[nH]c3nnc(-c4cccc(F)c4F)cc23)CC1 | 4.59% | 0.87% | 3.69% | 1.64% | 2.59% | 2.94% | 7.18% | -0.48% | 0.89% | 3.08%
O=C(O[C@H]1CN[C@H](C#Cc2cc3ncnc(Nc4ccc(OCc5cccc(F)c5)c(Cl)c4)c3s2)C1)N1CCOCC1 | 2.35% | 7.9% | 14.3% | 2.95% | 4.82% | 8.66% | 9.57% | 8.32% | 3.92% | 1.59%
CN1CCC(C(=O)Nc2n[nH]c3nc(-c4ccc(O)cc4)c(Br)cc23)CC1 | 9.34% and 7.11% | 5.64% and 6.91% | 27.9% and 21.1% | 2.54% and 0.22% | 16.3% and 9.77% | 5.57% and 1.83% | 9.37% and 7.73% | 5.98% and 2.37% | 19.9% and 16.1% | 7.32% and 7.22%
COc1ccc(-c2nn3ncccc3c2-c2ccnc(Nc3ccc(F)c(F)c3)n2)cc1 | 3.15% | 14.7% | 17.7% | – | 8.96% | 10.3% | 11.2% | 7.34% | 11.3% | 9.04%
CS(=O)(=O)CCNCc1ccc(-c2ccc3ncnc(Nc4ccc(OCc5ccccc5)cc4)c3c2)o1 | 1.04% | 4.6% | 10.4% | 3.6% | 3.61% | 3.14% | 4.61% | 5.39% | 7.8% | 3%
CN1CCN(Cc2ccc(-c3cc4ncnc(Nc5ccc(OCc6cccc(F)c6)c(Cl)c5)c4s3)o2)CC1 | 1.12% and 8.01% | 6.77% and 7.26% | 16.9% and 23.4% | 3.07% and 3.74% | 6.44% and 9.07% | 4.32% and 7.13% | 13.9% and 20% | 5.61% and 3.37% | 13.1% and 11.5% | 2.48% and 3.36%
COc1cc(Nc2ncc(-c3ccccc3)o2)cc(OC)c1 | 4.72% | 17.5% | 54.3% | 4.08% | 12.3% | 19.5% | 76.4% | 38.5% | 64.3% | 20.5%
COc1cc(N2CCN(C(C)C)CC2)ccc1Nc1nc(Nc2cccc(F)c2C(=O)O)c2cc[nH]c2n1 | 10.5% | 11.3% | 12.8% | 3.04% | 3.08% | 7.14% | 8.84% | 5.91% | 5.37% | 7.62%
COC(=O)Nc1nc2cc(Oc3ccc(NC(=O)Nc4ccccc4)cc3)ccc2[nH]1 | 2.88% | 38.5% | 66.6% | 0.57% | 5.23% | 53% | 93.9% | 62.7% | 84.8% | 7.12%
c1cnn2ncc(-c3ccnc(NCCCN4CCOCC4)n3)c2c1 | 0.6% | 5.5% | 6.66% | 0.88% | 3.59% | 3.47% | 5.82% | 3.16% | 2.82% | 0.52%
c1ccc(-c2n[nH]cc2-c2ccnc(-c3ccc(OCCn4ccnc4)cc3)c2)nc1 | 4.35% | 14.2% | 64.6% | 23.5% | 76.1% | 6.06% | 6.32% | 17.8% | 57% | 15.3%
FC(F)(F)CNc1nccc(-c2cnn3ncccc23)n1 | -2.34% | 0.78% | 10.1% | – | 4.9% | 1.52% | 4.54% | 0.59% | 2.85% | 2.11%
COC(=O)Nc1nc2ccc(Oc3ccc(NC(=O)Nc4cc(C(F)(F)F)ccc4F)cc3)cc2s1 | 85.6% | 70.3% | 83.5% | 5.8% | 22.8% | 41.6% | 92% | 74.8% | 93.7% | 20.2%
NC(=O)c1ccc2c(-c3ccnc(NCCCO)n3)c(-c3ccc(F)cc3)nn2c1 | 2.08% | 5.5% | 16.9% | 4.25% | 8.75% | 6.06% | 6.59% | 4.18% | 14.3% | 4.83%
